Inconclusive results are not listed. Activity calls are given as the source filed them. Unless noted, calls come from the whole dose curve.
Experiments:
[1] = target: Bile acid receptor (Homo sapiens) (UniProt Q96RI1); assay: qHTS assay for small molecule agonists of farnesoid X receptor signaling (AID 588527); conditions: HEK293T FXR-UAS-bla, beta-lactamase ratio, 16 h; activation: stronger effect = higher value;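 note: series mostly up to about 77 µM; 0% = vehicle basal and 100% = reference agonist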
Bile acid receptor (Homo sapiens), sequence (Q96RI1 whole entry, looked up): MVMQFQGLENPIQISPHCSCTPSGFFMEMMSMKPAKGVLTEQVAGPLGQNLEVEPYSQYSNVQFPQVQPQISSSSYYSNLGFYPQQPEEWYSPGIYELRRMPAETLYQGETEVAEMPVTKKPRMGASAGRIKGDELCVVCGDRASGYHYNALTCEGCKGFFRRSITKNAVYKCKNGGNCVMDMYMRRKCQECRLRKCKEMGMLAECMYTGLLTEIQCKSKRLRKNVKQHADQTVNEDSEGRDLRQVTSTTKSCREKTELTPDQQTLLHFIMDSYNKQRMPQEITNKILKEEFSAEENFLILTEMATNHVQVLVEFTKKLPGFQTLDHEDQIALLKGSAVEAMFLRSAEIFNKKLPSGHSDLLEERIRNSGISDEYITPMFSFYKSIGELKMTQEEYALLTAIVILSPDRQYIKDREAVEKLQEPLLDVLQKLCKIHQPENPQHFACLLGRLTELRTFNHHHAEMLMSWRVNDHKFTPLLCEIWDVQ
In short: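 Read-out: beta-lactamase reporter fluorescence with CCF4 substrate in GeneBLAzer FXR-UAS-bla HEK293T cells, after 16 h compound exposure at 37 C. Response scaled between DMSO basal (0%) and chenodeoxycholic acid at 100 uM (100%).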

[2] = target: Glucocorticoid receptor (Homo sapiens) (UniProt P04150); assay: qHTS assay for small molecule agonists of glucocorticoid receptor signaling (AID 588532; active = well fitted curve in the direction sought with a large enough effect in the signal ratio, with a control signal flat; the % refers to the signal ratio;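 note: 100% = dexamethasone at 0.1 µM and 0% = DMSO only wells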); conditions: HeLa MMTV-bla, beta-lactamase ratio, agonist, 18 h; activation: stronger effect = higher value, percent of dexamethasone control, DMSO zero
Glucocorticoid receptor (Homo sapiens), sequence (P04150 whole entry, looked up): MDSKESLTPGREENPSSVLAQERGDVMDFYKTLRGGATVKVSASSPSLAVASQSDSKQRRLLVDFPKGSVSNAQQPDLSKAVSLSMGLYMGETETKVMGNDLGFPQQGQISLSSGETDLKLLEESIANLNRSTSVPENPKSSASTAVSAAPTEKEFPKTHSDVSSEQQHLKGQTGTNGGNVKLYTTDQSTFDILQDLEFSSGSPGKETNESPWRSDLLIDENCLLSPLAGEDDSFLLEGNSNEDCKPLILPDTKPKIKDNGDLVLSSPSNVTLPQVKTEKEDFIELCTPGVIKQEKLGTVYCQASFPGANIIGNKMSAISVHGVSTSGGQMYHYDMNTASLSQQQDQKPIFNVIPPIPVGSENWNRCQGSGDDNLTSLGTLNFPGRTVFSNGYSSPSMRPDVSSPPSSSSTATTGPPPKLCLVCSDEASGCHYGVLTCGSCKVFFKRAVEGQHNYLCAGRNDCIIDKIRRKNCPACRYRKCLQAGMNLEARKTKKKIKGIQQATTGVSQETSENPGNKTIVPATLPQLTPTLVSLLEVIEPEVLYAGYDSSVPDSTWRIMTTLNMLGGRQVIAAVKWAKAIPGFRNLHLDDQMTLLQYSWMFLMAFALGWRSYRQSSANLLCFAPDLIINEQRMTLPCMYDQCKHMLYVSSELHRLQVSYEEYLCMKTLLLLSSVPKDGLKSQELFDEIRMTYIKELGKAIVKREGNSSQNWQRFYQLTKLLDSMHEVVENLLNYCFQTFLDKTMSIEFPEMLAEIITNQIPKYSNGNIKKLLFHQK
In short: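 Cells were plated and rested 3-5 h at 37 C, compounds were added in titration and incubated 18 h, then CCF4 substrate was loaded for 2 h at RT before reading blue/green fluorescence. EC50 came from Hill-equation fitting.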

[3] = target: Peroxisome proliferator-activated receptor delta (Homo sapiens) (UniProt Q03181); assay: qHTS assay for small molecule agonists of peroxisome proliferator-activated receptor delta signaling (AID 588534);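 note: 0% = DMSO basal wells and 100% = positive control agonist at 10 µM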
Peroxisome proliferator-activated receptor delta (Homo sapiens), sequence (Q03181 whole entry, looked up): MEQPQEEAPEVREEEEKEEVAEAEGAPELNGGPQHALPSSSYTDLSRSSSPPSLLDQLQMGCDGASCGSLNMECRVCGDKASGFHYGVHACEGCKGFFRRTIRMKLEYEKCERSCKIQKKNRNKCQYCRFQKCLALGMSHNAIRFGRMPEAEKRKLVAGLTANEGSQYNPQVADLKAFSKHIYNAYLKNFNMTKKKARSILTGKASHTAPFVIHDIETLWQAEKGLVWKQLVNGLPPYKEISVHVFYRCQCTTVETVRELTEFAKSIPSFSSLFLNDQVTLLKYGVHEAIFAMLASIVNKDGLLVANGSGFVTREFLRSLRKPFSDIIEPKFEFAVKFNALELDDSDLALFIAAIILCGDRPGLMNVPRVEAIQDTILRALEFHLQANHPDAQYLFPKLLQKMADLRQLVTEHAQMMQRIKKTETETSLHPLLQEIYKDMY
In short: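 Titration series tested in agonist mode on beta-lactamase reporter cells; 18 hrs at 37 C after a 5 hr pre-incubation. Readout: CCF4 fluorescence, 2 hrs RT. Hill equation gives EC50 and maximal response.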

[4] = qHTS assay for small molecule antagonists of peroxisome proliferator-activated receptor delta signaling (AID 588535; active = well fitted inhibition curve with a large enough effect in the signal ratio, with a control signal flat, not every such curve was filed as active; the % refers to the signal ratio;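 for max response: cells co-treated with a PPAR-delta agonist as stimulator during compound exposure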); conditions: HEK293T PPARd-UAS-bla, beta-lactamase FRET ratio, 18 h; 460 nm channel
In short: (§1)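 Beta-lactamase reporter read-out (405 nm excitation, 460/530 nm emission) after CCF4 loading for 2 hrs at RT. HEK293T PPAR-delta-UAS-bla cells, 2% charcoal/dextran FBS, compounds for 18 hrs at 37 C. Hill fit gave IC50 and efficacy.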

[5] = target: Peroxisome proliferator-activated receptor delta (Homo sapiens) (UniProt Q03181); assay: as above
In short: as §1

[6] = target: Vitamin D3 receptor (Homo sapiens) (UniProt P11473); assay: qHTS assay for small molecule antagonists of vitamin D receptor signaling (AID 588541);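 note: receptor activated by calcitriol during compound treatment; series mostly up to about 77 µM; % is set by controls: 0 for no effect and ±100 for the full control effect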
Vitamin D3 receptor (Homo sapiens), sequence (P11473 whole entry, looked up): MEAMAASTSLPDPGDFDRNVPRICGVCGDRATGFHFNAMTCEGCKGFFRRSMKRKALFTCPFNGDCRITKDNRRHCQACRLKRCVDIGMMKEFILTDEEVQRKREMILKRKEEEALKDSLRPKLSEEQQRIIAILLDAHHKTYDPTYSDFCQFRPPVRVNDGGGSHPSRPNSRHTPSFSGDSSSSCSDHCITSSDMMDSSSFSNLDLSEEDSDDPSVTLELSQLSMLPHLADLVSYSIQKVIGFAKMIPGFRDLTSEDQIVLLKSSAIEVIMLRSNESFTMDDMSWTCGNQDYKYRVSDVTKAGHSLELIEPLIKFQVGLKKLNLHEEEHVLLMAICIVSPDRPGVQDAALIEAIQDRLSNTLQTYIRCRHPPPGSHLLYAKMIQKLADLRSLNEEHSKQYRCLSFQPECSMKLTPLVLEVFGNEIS
In short: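 VDR-UAS-bla HEK293T cells in 2% charcoal-stripped FBS were stimulated with 1-alpha,25-dihydroxyvitamin D3 (3 nM final) plus compound for 16 h at 37 C. The beta-lactamase CCF4 readout was normalized to 50 nM agonist and DMSO, and Hill fits gave IC50.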

[7] = target: Vitamin D3 receptor (Homo sapiens) (UniProt P11473); assay: qHTS assay for small molecule agonists of vitamin D receptor signaling (AID 588543);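 note: 0% = DMSO basal and 100% = reference agonist control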
In short: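 Reporter cells (HEK293T, VDR-UAS-bla) were seeded in medium with 2% charcoal-stripped serum and incubated 5 h, then compounds in concentration series were added for 16 h at 37 °C. Stimulation was scaled between DMSO basal and 50 nM 1α,25-dihydroxyvitamin D3.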

[8] = qHTS assay for small molecule agonists of retinoid X receptor alpha signaling (AID 588544); conditions: HEK293T RXRa-UAS-bla, beta-lactamase reporter, 18 h; 530 nm emission;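 for activation: 0% = DMSO basal wells and 100% = reference agonist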
[9] = target: Retinoic acid receptor RXR-alpha (Homo sapiens) (UniProt P19793); assay: as above
Retinoic acid receptor RXR-alpha (Homo sapiens), sequence (P19793 whole entry, looked up): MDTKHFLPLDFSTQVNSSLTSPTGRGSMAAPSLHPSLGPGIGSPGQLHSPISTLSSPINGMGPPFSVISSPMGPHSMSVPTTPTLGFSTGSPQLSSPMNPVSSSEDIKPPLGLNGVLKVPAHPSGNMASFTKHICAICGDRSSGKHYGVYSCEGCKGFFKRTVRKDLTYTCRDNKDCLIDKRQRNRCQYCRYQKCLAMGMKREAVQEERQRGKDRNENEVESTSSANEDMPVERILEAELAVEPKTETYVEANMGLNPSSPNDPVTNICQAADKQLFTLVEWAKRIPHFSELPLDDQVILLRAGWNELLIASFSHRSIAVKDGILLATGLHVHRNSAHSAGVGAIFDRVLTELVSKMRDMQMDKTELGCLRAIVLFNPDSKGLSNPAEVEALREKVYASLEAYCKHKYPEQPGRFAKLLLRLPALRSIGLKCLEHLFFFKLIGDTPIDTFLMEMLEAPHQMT

[10] = target: Thyroid hormone receptor beta (Homo sapiens) (UniProt P10828); assay: qHTS assay for small molecule agonists of thyroid hormone receptor beta signaling (AID 588545)
Thyroid hormone receptor beta (Homo sapiens), sequence (P10828 whole entry, looked up): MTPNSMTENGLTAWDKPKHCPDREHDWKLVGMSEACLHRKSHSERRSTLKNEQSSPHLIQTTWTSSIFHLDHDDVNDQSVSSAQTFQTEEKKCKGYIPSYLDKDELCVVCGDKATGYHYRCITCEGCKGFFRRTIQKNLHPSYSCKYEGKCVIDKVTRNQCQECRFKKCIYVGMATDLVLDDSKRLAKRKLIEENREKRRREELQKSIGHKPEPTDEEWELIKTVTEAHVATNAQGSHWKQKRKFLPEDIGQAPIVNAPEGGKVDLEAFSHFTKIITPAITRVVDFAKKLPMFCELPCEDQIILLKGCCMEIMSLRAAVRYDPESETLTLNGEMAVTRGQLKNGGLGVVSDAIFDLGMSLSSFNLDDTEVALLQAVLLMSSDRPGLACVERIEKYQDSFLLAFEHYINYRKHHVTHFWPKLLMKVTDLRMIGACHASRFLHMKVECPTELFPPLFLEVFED
In short: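 Cells (2500/well) were seeded, incubated 4 hrs at 37 C, dosed with a compound series, incubated 18 hrs, loaded with CCF4 dye for 2 hrs at RT, then read for fluorescence. Data were scaled between DMSO (0%) and 10 nM T3 (100%).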

[11] = target: Thyroid hormone receptor beta (Homo sapiens) (UniProt P10828); assay: qHTS assay for small molecule antagonists of thyroid hormone receptor beta signaling (AID 588547; active = well fitted inhibition curve with a large enough effect in the signal ratio, with a control signal flat, not every such curve was filed as active; the % refers to the signal ratio;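 note: cells stimulated with 0.4 nM T3 agonist during compound exposure; series mostly up to about 77 µM; % is set by controls: 0 for no effect and ±100 for the full control effect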); conditions: TR-UAS-bla HEK293, beta-lactamase ratio, antagonist mode, 18 h
In short: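 TR-UAS-bla GripTite HEK293 cells in 2% charcoal/dextran FBS medium; compounds 0.59 nM to 92 uM with T3 at 0.4nM final, 18 h at 37 C. Beta-lactamase read by CCF4 fluorescence (460/530 nm); Hill fits gave IC50 and efficacy.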

[12] = qHTS assay for small molecule agonists of the antioxidant response element (ARE) signaling pathway (AID 651741; active = well fitted activation curve with a large enough effect in the signal ratio; the % refers to the signal ratio; note: potency is the fitted concentration of half-maximal effect; for activation: % of control where 0% means no effect)
In short: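 HepG2 ARE-bla reporter cells, 2,000/well; 5 h settle at 37 C/5% CO2; compound pin transfer (23 nL, DMSO); 16 h at 37 C; LiveBLAzer B/G FRET substrate, 2 h RT; fluorescence intensity read.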

[13] = qHTS assay for small molecule activators of the p53 signaling pathway (AID 651743; active = well fitted activation curve with a large enough effect in the signal ratio, not every such curve was filed as active; the % refers to the signal ratio; note: series mostly up to about 92 µM; % of control where 0% means no effect); conditions: HCT-116 p53RE-bla, beta-lactamase FRET ratio, 16 h; activation: stronger effect = higher value
In short: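 Reporter: beta-lactamase driven by p53 response elements, stably integrated in HCT-116 cells. Cells seeded at 4,000/well, 5 h preincubation, compound (DMSO) 16 h at 37 C; B/G FRET substrate 2 h RT; fluorescence intensity read.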

[14] = qHTS assay for small molecule activators of the nuclear factor-kappa B (NF-kB) signaling pathway (AID 651749; active = well fitted activation curve with a large enough effect in the signal ratio; the % refers to the signal ratio; note: series mostly up to about 77 µM; % of control where 0% means no effect); conditions: NF-kB-bla ME-180 cells, beta-lactamase FRET ratio, 16 h; activation: stronger effect = higher value
In short: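 NF-kB-bla ME-180 cells, 2,000/well; 23 nL compound or DMSO pinned; 16 hr, 37C/5% CO2; beta-lactamase FRET read-out.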

[15] = qHTS assay for environmental chemicals that activate the Aryl hydrocarbon Receptor (AhR) signaling pathway (AID 651777; active = well fitted curve in the direction sought with a large enough effect; an effect the other way counts as inactive or inconclusive; note: % of control where 0% means no effect; nearly all actives have a fitted effect of over 15% in size); conditions: 1A2-DRE human hepatoma cells, luciferase, 24 h; activation: stronger effect = higher value
In short: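 Luminescence read-out: One-Glo added for 30 min at RT after 24 hr compound treatment (37 C, 5% CO2) of human hepatoma cells expressing a DRE/CYP1A2 promoter–luciferase reporter; increased signal indicates AhR activation.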

[16] = target: Peroxisome proliferator-activated receptor alpha (Homo sapiens) (UniProt Q07869); assay: qHTS assay for small molecule agonists of the peroxisome proliferator-activated receptor alpha (PPARalpha) signaling pathway (AID 651778; active = well fitted curve in the direction sought with a large enough effect; an effect the other way counts as inactive or inconclusive; note: % of control where 0% means no effect); conditions: PathHunter PPARalpha complementation, chemiluminescence, 6 h; max response: stronger effect = higher value
Peroxisome proliferator-activated receptor alpha (Homo sapiens), sequence (Q07869 whole entry, looked up, the tested form may be a part): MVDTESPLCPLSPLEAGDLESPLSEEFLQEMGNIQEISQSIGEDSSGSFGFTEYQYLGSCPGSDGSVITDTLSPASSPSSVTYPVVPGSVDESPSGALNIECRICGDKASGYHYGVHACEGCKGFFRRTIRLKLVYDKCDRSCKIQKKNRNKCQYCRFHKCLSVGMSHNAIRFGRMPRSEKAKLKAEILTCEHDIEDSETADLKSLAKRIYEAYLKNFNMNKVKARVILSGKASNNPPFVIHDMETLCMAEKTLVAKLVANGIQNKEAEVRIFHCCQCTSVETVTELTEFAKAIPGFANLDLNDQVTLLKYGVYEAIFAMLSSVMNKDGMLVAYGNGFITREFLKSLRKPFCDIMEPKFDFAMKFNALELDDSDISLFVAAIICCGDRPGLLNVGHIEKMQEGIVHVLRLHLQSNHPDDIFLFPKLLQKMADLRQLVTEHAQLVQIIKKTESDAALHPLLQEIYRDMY
In short: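 Enzyme-fragment complementation assay in which ligand-bound PPARalpha translocates and forms an active enzyme that generates chemiluminescence. Cells were plated overnight, exposed to compound for 6 hr at 37 C, and then given detection reagent for 60 min at room temperature.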

[17] = qHTS assay for small molecule agonists of the antioxidant response element (ARE) signaling pathway measured by Nrf2-dependant transcriptional activity (AID 720636; active = well fitted curve in the direction sought with a large enough effect in the repeat runs; an effect the other way counts as inactive or inconclusive;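 note: HepG2 cells with an ARE-driven luciferase reporter; % of control where 0% means no effect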)
In short: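 HepG2 ARE-luc reporter line, 1% dialyzed FBS; 6 hr attachment at 37 C, compound pinned in, 16 hr at 37 C/5% CO2; ONE-Glo, 30 min RT, luminescence read.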

[18] = qHTS assay for small molecule agonists of the antioxidant response element (ARE) signaling pathway measured by Nrf2-dependant transcriptional activity - cell viability counter screen (AID 720653; active = well fitted curve in the direction sought with a large enough effect in the repeat runs; an effect the other way counts as inactive or inconclusive; note: % is set by controls: 0 for no effect and ±100 for the full control effect); conditions: ARE-bla HepG2 viability, CellTiter-Glo ATP luminescence, 16 h; max response: stronger effect = lower value
In short: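 ARE-bla HepG2 cells treated with compounds for 16 h at 37C; this counter screen measures viability as intracellular ATP by CellTiter-Glo luminescence after 30 min at room temperature.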

[19] = qHTS assay for cell viability of HEK293 cells (AID 743288; active = well fitted curve in the direction sought with a large enough effect; an effect the other way counts as inactive or inconclusive; note: nearly all actives have a fitted effect of over 50% in size; note: potency is the fitted concentration of half-maximal effect; for max response: % is set by controls: 0 for no effect and ±100 for the full control effect); conditions: ATP luminescence (CellTiter-Glo), 18 h; max response: stronger effect = lower value
In short: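 Viable-cell counts were inferred from luciferase-based ATP content in HEK293 cells seeded at 2,000/well, pre-incubated ≥5 h, then dosed with DMSO-solubilised compounds for 18 h at 37 C.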

[20] = qHTS assay for cell viability of the p53RE-bla HCT-116 cell line (AID 743292; active = well fitted curve in the direction sought with a large enough effect; an effect the other way counts as inactive or inconclusive; note: % is set by controls: 0 for no effect and ±100 for the full control effect; nearly all actives have a fitted effect of over 55% in size)
In short: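 Luminescent ATP quantitation (CellTiter-Glo) served as the viability read-out; reagent was added after 16 h compound exposure at 37 C and read after 30 min at room temperature. Cells: p53RE-bla HCT-116, 4,000 per well.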

[21] = target: Glucocorticoid receptor (Homo sapiens) (UniProt P04150); assay: qHTS assay for small molecule antagonists of glucocorticoid receptor signaling (AID 588533; active = well fitted inhibition curve with a large enough effect in the signal ratio, with a control signal flat, not every such curve was filed as active; the % refers to the signal ratio; note: potency is the fitted concentration of half-maximal effect)
In short: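 Antagonist-mode qHTS: compound titrations added to GRE-bla HeLa cells, then dexamethasone 2 nM final; 18 h, 37 C. CCF4 FRET fluorescence normalized to dexamethasone and DMSO; IC50 from Hill fit.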

[22] = qHTS assay for small molecule antagonists of retinoid X receptor alpha signaling (AID 588546; active = well fitted inhibition curve with a large enough effect in the signal ratio, with a control signal flat, not every such curve was filed as active; the % refers to the signal ratio; note: potency is the fitted concentration of half-maximal effect); conditions: HEK293T RXRa-UAS-bla, beta-lactamase ratio, antagonist mode; measured here: W530 green channel, cytotoxicity proxy
In short: (§2)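 Beta-lactamase reporter inhibition, read as CCF4 fluorescence ratio (ex 405, em 460/530 nm) after 2 h at RT. HEK293T UAS-bla cells, 2500/well, were stimulated with 9-cis-RA at 500 or 100 nM final alongside test compound for 18 h at 37 C.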

[23] = target: Retinoic acid receptor RXR-alpha (Homo sapiens) (UniProt P19793); assay: as above; conditions: HEK293T RXRa-UAS-bla, beta-lactamase ratio, antagonist mode
In short: as §2

[24] = target: Peroxisome proliferator-activated receptor gamma (Homo sapiens) (UniProt P37231); assay: qHTS assay for small molecule agonists of peroxisome proliferator-activated receptor gamma signaling (AID 588536; active = well fitted curve in the direction sought with a large enough effect in the signal ratio, with a control signal flat, not every such curve was filed as active; the % refers to the signal ratio;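 note: 0% = DMSO basal wells and 100% = rosiglitazone at 2 µM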)
Peroxisome proliferator-activated receptor gamma (Homo sapiens), sequence (P37231 whole entry, looked up): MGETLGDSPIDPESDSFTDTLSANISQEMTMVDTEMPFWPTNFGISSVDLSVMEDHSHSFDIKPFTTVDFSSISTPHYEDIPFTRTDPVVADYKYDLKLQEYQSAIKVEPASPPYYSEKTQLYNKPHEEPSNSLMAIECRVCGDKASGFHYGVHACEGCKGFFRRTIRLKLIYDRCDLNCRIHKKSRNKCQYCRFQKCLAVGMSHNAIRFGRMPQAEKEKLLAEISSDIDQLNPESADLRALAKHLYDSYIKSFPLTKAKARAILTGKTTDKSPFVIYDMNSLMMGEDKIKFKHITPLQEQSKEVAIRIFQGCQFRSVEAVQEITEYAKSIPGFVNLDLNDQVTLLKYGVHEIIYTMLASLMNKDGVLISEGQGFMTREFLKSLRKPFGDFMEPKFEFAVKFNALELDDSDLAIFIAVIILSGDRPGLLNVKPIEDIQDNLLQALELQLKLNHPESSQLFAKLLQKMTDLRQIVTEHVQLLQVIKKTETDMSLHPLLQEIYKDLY
In short: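 Beta-lactamase reporter read-out: CCF4 fluorescence (ex 405, em 460/530 nm) after 2 h at RT. HEK293 GeneBLAzer cells were treated for 16 h at 37 C. Hill fits gave EC50 and efficacy versus 2 uM rosiglitazone (100%) and DMSO (0%).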

[25] = target: Peroxisome proliferator-activated receptor gamma (Homo sapiens) (UniProt P37231); assay: qHTS assay for small molecule antagonists of peroxisome proliferator-activated receptor gamma signaling (AID 588537; active = well fitted inhibition curve with a large enough effect in the signal ratio, with a control signal flat, not every such curve was filed as active; the % refers to the signal ratio;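 note: reporter cells co-stimulated with 50 nM rosiglitazone agonist during compound treatment; % of control where 0% means no effect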)
In short: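 Read-out: CCF4 fluorescence (ex 405, em 460/530 nm) after 2 h at RT. Cells were HEK293 carrying a UAS-bla reporter and treated 16 h at 37 C with compound plus rosiglitazone (50 nM final). Normalized to rosiglitazone and DMSO.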

[26] = target: Nuclear receptor subfamily 1 group I member 2 (Rattus norvegicus) (UniProt Q9R1A7); assay: qHTS assay for small molecule activators of the rat pregnane X receptor (rPXR) signaling pathway (AID 651751; call rule not given here; note: 0% is about no effect); conditions: rPXR reporter cells, luciferase (One-Glo), 24 h
Nuclear receptor subfamily 1 group I member 2 (Rattus norvegicus), sequence (Q9R1A7 whole entry, looked up): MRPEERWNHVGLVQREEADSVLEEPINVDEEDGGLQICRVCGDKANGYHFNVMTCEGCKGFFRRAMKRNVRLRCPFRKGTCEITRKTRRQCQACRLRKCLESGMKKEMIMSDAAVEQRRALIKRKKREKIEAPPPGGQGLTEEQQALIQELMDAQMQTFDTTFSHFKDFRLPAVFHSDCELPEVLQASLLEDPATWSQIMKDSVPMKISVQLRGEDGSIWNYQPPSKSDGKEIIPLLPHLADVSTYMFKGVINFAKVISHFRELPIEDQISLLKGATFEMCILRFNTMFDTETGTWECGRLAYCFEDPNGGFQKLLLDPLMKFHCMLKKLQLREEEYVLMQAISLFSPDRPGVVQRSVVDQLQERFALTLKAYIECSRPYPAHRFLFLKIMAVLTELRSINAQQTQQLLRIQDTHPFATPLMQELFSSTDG

[27] = qHTS assay for small molecule activators of the human pregnane X receptor (PXR) signaling pathway (AID 720659; call rule not given here; note: 0% is about no effect)

CN/C(=N/[N+](=O)[O-])NCC1CCOC1 (stereo not drawn)
22.2%: max response [4]
-9.02%: max response [8]
inactive: activation [1] -2.75% | activation [2] 0.122% | outcome [3] | Potency [5] | Potency [6] | outcome [7] | Potency [9] | Potency [10] | activity change % (negative = inhibition) [11] -1.83% | Potency [12] | activation [13] 3.08% | activation [14] -0.877% | activation [15] -0.372% | max response [16] -0.384% | Potency [17] | max response [18] -9.26% | max response [19] -6.54% | Potency [20]

CC(C)N(C(=O)SCC(Cl)=C(Cl)Cl)C(C)C
inactive: activation [1] 4.22% | activation [2] 18.5% | Potency [21] | outcome [3] | outcome [7] | max response [23] 10.8% | activity change % (negative = inhibition) [11] -15.2% | activation [13] -5.02% | activation [14] -1.22% | max response [16] 22.8% | Potency [17] | max response [18] 15.1% | max response [19] 2.96%
9.5%: max response [22]

CCCCC(CC)COC(=O)c1ccc(C(=O)OCC(CC)CCCC)cc1 (stereo not drawn)
inactive: activation [1] 2.72%

CCCCCCCCCCCCN(C)C
inactive: activation [1] 2.94% | activation [2] -15.1% | Potency [21] | outcome [3] | Potency [5] | Potency [24] | Potency [25] | Potency [6] | outcome [7] | Potency [9] | Potency [10] | max response [23] -14.3% | Potency [12] | activation [13] 0.386% | activation [15] -2.66% | max response [16] -1.36% | Potency [17] | max response [18] -0.69% | max response [19] -1.64% | Potency [20] | max response [26] -0.417% | outcome [27]
1.32%: max response [22]
-18.8%: max response [4]
-10.4%: max response [8]

CC(=O)N(CCN(C(C)=O)C(C)=O)C(C)=O
inactive: activation [1] 1.43%

CCOCCOCCOCCO
inactive: activation [1] 2.46%

CCC[CH2][Sn]([Cl])([Cl])[CH2]CCC
25.9%: max response [22]
active: Potency [21] 15.8 µM | Potency [23] 3.98 µM | Potency [12] 1.93 µM | Potency [19] 39.8 µM
-91.3%: max response [4]
inactive: activation [1] -1.2% | activation [2] -12% | Potency [10] | activation [14] -3.49% | activation [15] -11.4% | max response [16] -2.73% | Potency [17] | max response [26] -14.6%

C=C(C)C(=O)OCC(C)C
inactive: activation [1] -0.219% | outcome [3]
